# Screening results (PubChem BioAssay)
# Most compounds without a hit are left out; they make up all but 6.9% or so of the library.
# MCF10A rereplic: A quantitative high throughput screen for small molecules that induce DNA re-replication in MCF 10a normal breast cells; Potency, µM (titrated, usually from 46.1 µM), inactives show at the highest dose activity, positive = re-replication, usual class: activators; 350,000 tested, 2.9% active; MCF 10A DNA re-replication, Hoechst nuclear intensity, 48 h; note: potency is the fitted concentration of half-maximal effect; % of control where 0% means no effect; nearly all actives have a fitted effect of over 50% in size
# Giardia kill: Small Molecules that selectively kill Giardia lamblia: qHTS; Giardia lamblia trophozoite viability; activity change, % at 7.66 µM, hits read low; 340,000 tested, 0.15% active; AID 540267, 2011; in the data active = activity change below about -80%; inconclusive = between about -30% and that limit;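 note: parasites exposed to compound for two days anaerobically before the ATP read; % is set by controls: 0 for no effect and ±100 for the full control effect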
#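 Luminescence from cellular ATP indicates surviving trophozoites (100 cells/well) following 48 hrs anaerobic compound treatment at 37 deg C; signal develops 15-30 min at room temperature.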
# SW480 rereplic: A quantitative high throughput screen for small molecules that induce DNA re-replication in SW480 colon adenocarcinoma cells. SW480 DNA re-replication, Hoechst DNA content imaging, 48 h. Potency, µM (top dose mostly 46.1 µM), without a hit: at the highest dose re-replication activation, most hits filed as activators. 340,000 tested, 1.8% active. AID 624297, 2012; note: potency is the fitted concentration of half-maximal effect; % of control where 0% means no effect; nearly all actives have a fitted effect of over 55% in size
#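 Compounds, transferred as 23 nL by pin tool, were incubated with cells for 48 hr; DNA content per nucleus was then quantified by Hoechst staining and fluorescence plate imaging.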
# KB-V1 MDR tox: qHTS assay for MDR1-selective chemotherapeutics: Primary screen using the drug-selected MDR subline cells KB-V1. KB-V1 MDR cells viability, CellTiter-Glo, 72 h. Potency, µM (series often up to 46.1 µM), usual class: cytotoxic. 400,000 tested, 3.4% active. AID 1347076, 2019; note: potency is the fitted concentration of half-maximal effect; % is set by controls: 0 for no effect and ±100 for the full control effect; nearly all actives have a fitted effect of over 60% in size
#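 Cytotoxicity toward P-gp-expressing KB-V1 cells was determined as loss of CellTiter-Glo luminescence after 72 h at 37 degrees C. Compounds were tested in quantitative HTS format across a concentration range, with curves fitted to normalized data.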
# S-ASM inh: Inhibitors of Secretory Acid Sphingomyelinase (S-ASM): qHTS; placental ASM, HMU-PC fluorogenic substrate, 60 min; Potency, µM (highest dose often 57.5 µM), without a hit: at the highest dose activity change, negative = inhibition, most hits filed as inhibitors; Sphingomyelin phosphodiesterase (Homo sapiens), P17405; 340,000 tested, 0.006% active; note: potency is the fitted concentration of half-maximal effect
# Target sequence (P17405 47-631 limits assumed): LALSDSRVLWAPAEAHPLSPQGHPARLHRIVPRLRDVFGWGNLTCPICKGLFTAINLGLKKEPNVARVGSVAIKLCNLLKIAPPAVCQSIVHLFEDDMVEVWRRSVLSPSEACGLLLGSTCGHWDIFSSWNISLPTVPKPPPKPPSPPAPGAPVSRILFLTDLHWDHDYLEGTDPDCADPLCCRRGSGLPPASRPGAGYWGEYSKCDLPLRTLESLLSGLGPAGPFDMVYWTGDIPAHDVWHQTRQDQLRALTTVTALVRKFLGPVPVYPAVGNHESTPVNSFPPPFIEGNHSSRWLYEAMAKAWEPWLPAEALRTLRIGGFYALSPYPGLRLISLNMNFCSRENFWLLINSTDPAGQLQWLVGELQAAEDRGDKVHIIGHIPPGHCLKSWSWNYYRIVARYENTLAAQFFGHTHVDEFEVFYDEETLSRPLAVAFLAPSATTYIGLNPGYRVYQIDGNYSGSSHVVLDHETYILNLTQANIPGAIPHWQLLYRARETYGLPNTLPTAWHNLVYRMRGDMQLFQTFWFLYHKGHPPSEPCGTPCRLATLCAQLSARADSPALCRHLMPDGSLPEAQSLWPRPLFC
#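 Fluorogenic HMU-PC substrate (9 uM final) is turned over by placental ASM in 60 min at 37 C after a 10 min compound preincubation. Reaction ended by alkaline stop (pH 10), with fluorescence read at 386/447 nm.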
# KB-3-1 cytotox: qHTS assay for MDR1-selective chemotherapeutics: Primary screen using the parental adenocarcinoma cell KB-3-1 | KB-3-1 viability, CellTiter-Glo ATP luminescence, 72 h | Potency, µM (top dose mostly 46.1 µM), most hits filed as cytotoxic | 400,000 tested, 1.4% active; note: potency is the fitted concentration of half-maximal effect; % is set by controls: 0 for no effect and ±100 for the full control effect; nearly all actives have a fitted effect of over 60% in size
#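 KB-3-1 parental drug-naive adenocarcinoma cells in DMEM/10% FBS, incubated 72 h at 37 C with pin-transferred compounds across a concentration series. Viability by CellTiter-Glo luminescence; concentration-response curves fitted after normalization.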
# Active calls of the source: *; i = inactive; u = inconclusive; x = not tested or not shown; ! = a repeat was not active; [ ] = remark or other dose. Unless noted, calls come from the whole dose curve; as a rule, active = well fitted curve in the direction sought with a large enough effect; inconclusive = small, poorly fitted or top-dose-only effect, or another doubt; inactive = no such curve, though single readings can be large; an effect the other way counts as inactive or inconclusive.
SMILES,MCF10A rereplic,Giardia kill,SW480 rereplic,KB-V1 MDR tox,S-ASM inh,KB-3-1 cytotox
C(=C\c1c[nH]c2ccccc12)/c1ccnc2ccccc12,x,x,x,i,x,i
CCc1ccc(NC(=S)N2CCC(NC(=O)c3ccccc3)CC2)cc1,18µM*,1,0%,i,-3%,i
Cc1ccccc1N(CC(=O)NCCSC1CCCCC1)S(=O)(=O)c1ccccc1,20%,-1,-2%,10µM*,-4%,u
Cc1nn(C)c(Cl)c1NC(=O)OCc1ccc(Cl)cc1Cl,u,-22,2%,2.6µM*,1%,4.1µM*
Oc1c(N=Nc2ccccn2)ccc2ccccc12,13µM*,-21,u,u,-17%,1.2µM*
C[C@H](CO)N1C[C@H](C)[C@@H](CN(C)Cc2ccc(-c3ccccc3)cc2)Oc2c(NC(=O)Cc3ccccc3)cccc2C1=O,u,-8,u,u,u,i
Cc1ccc(C)c(S(=O)(=O)N2CCCCC2CCNC(=O)C(=O)NCc2ccccc2)c1 (configuration not stated),u,19,u,u,0%,26µM*
COC(=O)[C@@]1(Cc2ccc(F)cc2)[C@H]2C(CC(=O)C(=O)N3CCCC3)C(=O)C[C@H]2CN1C(=O)c1ccccc1 (some centres not stated),x,x,x,u,x,i
O=C(Nc1ccc(Br)cn1)c1ccc2nccnc2c1,u,4,u,16µM*,2%,u
COc1ccc2c(c1)CCc1c(C(=O)N3CC4(C)CC3CC(C)(C)C4)noc1-2 (configuration not stated),u,5,2%,i,-12%,i
COc1ccc(-c2cc(C(F)(F)F)n3nc(C(=O)Nc4c(C)n(C)n(-c5ccccc5)c4=O)cc3n2)cc1,18µM*,-21,20%,i,57%,u
COc1ccc(C(=O)Nc2cnc(NC(=O)c3cccs3)cc2C)cc1,7.3µM*,8,u,i,6%,i
CCc1ccccc1S(=O)(=O)c1c(C)cc(C)nc1Cl,3%,29,-14%,i,3%,i
CCC(C)NC(=O)c1ccccc1NC(=O)C1CCN(S(=O)(=O)Cc2ccccc2)CC1 (configuration not stated),x,x,x,i,x,i
Cc1nc(-c2cccnc2)sc1C(=O)Nc1cccc(C(F)(F)F)c1,8%,13,-3%,16µM*,-22%,i
COc1ccc(CCNc2ncnc3c2oc2ccccc23)cc1OC,5%,-1,-4%,2.6µM*,-3%,9.2µM*
CCc1cccc(OCC(=O)Nc2ccc(S(=O)(=O)Nc3cc(C)nc(C)n3)cc2)c1,x,x,x,i,x,i
Cc1ccc(S(=O)(=O)N2CCCN(c3nc(-c4cccs4)nc4ccccc34)CC2)cc1,x,1,x,u,x,i
COc1ccc(CN(Cc2ccccc2)C(=O)C2CC2)cc1COc1ccc(NC(C)=O)cc1,x,6,x,x,x,x
Cc1ccc(C2=CSC3=NCCN23)cc1,7.3µM*,0,0%,i,0%,i
Cc1ccc(CNC(=O)C(Cc2ccccc2)NS(=O)(=O)c2cccs2)cc1 (configuration not stated),0%,-13,13%,u,-2%,i
O=C(CNS(=O)(=O)c1ccc(Br)s1)N1CCN(c2ccc(F)cc2)CC1,11%,15,0%,18µM*!,-1%,23µM*!
Cc1ccc(C(=O)Nc2ccc(F)c(S(=O)(=O)N3CCOCC3)c2)s1,1%,-10,-6%,i,-6%,i
CSc1nc(-c2ccc(Cl)cc2)c(C#N)c(=O)n1C,0%,3,0%,i,1%,i
COc1cccc(C(c2sc3nc(-c4ccco4)nn3c2O)N2CCC3(CC2)OCCO3)c1 (configuration not stated),x,x,x,i,x,i
SMILES,MCF10A rereplic,Giardia kill,SW480 rereplic,KB-V1 MDR tox,S-ASM inh,KB-3-1 cytotox
COc1ccc(OC)c(S(=O)(=O)N2CCN(c3ccccc3OC)CC2)c1,6%,-22,3%,i,-1%,i
O=C(Nc1cc(-c2nc3cc(Cl)ccc3o2)ccc1Cl)c1cc2ccccc2o1,x,x,x,u,x,i
CCCn1c(SCC(=O)N2CCc3ccccc3C2)nc2c1c(=O)n(C)c(=O)n2C,3%,8,-2%,3.7µM*,-2%,i
CN(Cc1ccc(Cl)cc1Cl)C(=O)CNC(=O)c1ccco1,-4%,-4,-22%,i,3%,i
C[C@H](CO)N1C[C@H](C)[C@@H](CN(C)Cc2ccncc2)Oc2c(NC(=O)Cc3ccccc3)cccc2C1=O,1%,-9,u,i,3%,16µM*
O=C(Nc1ccc(SC(F)F)cc1)c1ccccc1F,3%,-25,24%,i,3%,i
COc1cc(C(=O)OCC(=O)Nc2ccc(SC(F)F)cc2)cc(OC)c1OC,0%,-3,-19%,15µM*,-23%,i
COc1ccc(NC(=O)CSc2nc(-c3cccs3)cc(C(F)(F)F)n2)c(OC)c1,x,x,x,i,x,i
S=C(NCc1ccco1)Nc1cc(-c2ccccc2)[nH]n1,0%,-4,u,i,-2%,u
Cc1nc(NC(C)c2ccccc2)c2c3c(sc2n1)CCC3 (configuration not stated),10µM*,3,u,i,u,u
CC(C)CCNC(=O)CSc1nc2ccccc2nc1Cc1ccccc1,x,x,x,i,x,i
C=CCn1c(COc2ccccc2)nc2ccccc21,0%,0,-9%,i,0%,i
Oc1cc2c(cc1O)[C@@H](c1ccccc1)CNCC2,18µM*,-15,19%,i,8%,i
